# High-throughput results (PubChem BioAssay)
# Sm TGR block: blocks Schistosoma mansoni thioredoxin glutathione reductase. purified TGR, DTNB reduction, TNB absorbance 405 nm. Q962Y6. Potency, µM (highest dose often 114 µM), inactives show at the top dose activity change, negative = inhibition, usual class: inhibitors. 360,000 compounds, 3% hits. AID 485364; also: potency is read from the fitted curve at half-maximal effect; % is scaled to controls: 0 for no effect and ±100 for the full control effect; nearly all actives have a fitted effect of over 60% in size
#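 First, TGR (20 nM dispensed) and NADPH were mixed with compound. Second, a 15 min room-temperature incubation followed. Third, further NADPH and then DTNB were added to start the reaction. Finally, TNB absorbance was monitored kinetically.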
# SARS PLP yeast: blocks SARS-CoV papain-like protease in a yeast assay; 330,000 compounds, 0.19% hits; S. cerevisiae expressing SARS-CoV PLpro, growth rescue; Potency, µM (series often up to 32.9 µM), for inactives: top-dose activity, positive = growth rescue, most hits filed as activators; AID 485353; calls by dose curve; also: potency is read from the fitted curve at half-maximal effect; 0% is about no effect; nearly all actives have a fitted effect of over 55% in size
# Pf growth 48h: P. falciparum growth inhibition at 48 hours (one generation); P. falciparum luciferase growth in erythrocytes, 48 h; Potency, µM (highest dose often 28.7 µM), for the others: at the top dose activity change, negative = inhibition, usual class: inhibitors; 310,000 compounds, 5.9% hits; also: potency is read from the fitted curve at half-maximal effect; % is scaled to controls: 0 for no effect and ±100 for the full control effect
#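 In quantitative HTS format, infected erythrocytes bearing luciferase-reporter parasites were treated for a single generation at 37 C. Luminescence after adding detection reagent served as the growth measure.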
# HCV inh: inhibitors of hepatitis C virus infection. Huh7.5.1 HCVcc-Cre infection, luciferase reporter, 44 h. Potency, µM (series often up to 41.8 µM), without a hit: at the highest dose activity change, negative = inhibition, hits mostly inhibitors. 340,000 compounds, 3.4% hits. AID 651820; also: potency is read from the fitted curve at half-maximal effect; % is scaled to controls: 0 for no effect and ±100 for the full control effect
#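 1,000 cells/well; 4 h culture; + compound; + HCVcc-Cre (~0.5 moi); 44 h; luciferase substrate, RT 15 min; read 15 sec.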
# HCMV antiviral: human cytomegalovirus inhibition | HFF cells, HCMV-luciferase reporter, 72 h; stronger effect = lower value | activity change, negative = inhibition, % at 57.5 µM | 410,000 compounds, 4.5% hits | AID 1259415; in the data active = activity change below about -60%; inconclusive = no clear call, values can overlap the other calls; inactive = above about -39%; also: % is scaled to controls: 0 for no effect and ±100 for the full control effect
#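 Screen run at 2 compound doses on HFFs infected with reporter HCMV, MOI 1 PFU/cell. Luciferase activity from cell lysates at 72 h post infection gave inhibition relative to buffer-only and Salinomycin wells.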
# Pf growth 96h: P. falciparum growth inhibition at 96 hours; P. falciparum luciferase reporter growth, 96 h; Potency, µM (top dose mostly 28.7 µM), without a hit: at the highest dose activity change, negative = inhibition, actives largely listed as inhibitors; 320,000 compounds, 6.9% hits; AID 504834; also: potency is read from the fitted curve at half-maximal effect; % is scaled to controls: 0 for no effect and ±100 for the full control effect
#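 Cell-based qHTS: luciferase-tagged P. falciparum in erythrocytes (2% hematocrit, 0.05% parasitemia final) incubated with compounds for 96 hours, 37 C, 5% CO2; luciferase detection reagent then added and luminescence measured.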
# The depositor's hits bear a star; ? = inconclusive; / = no result given; [ ] = dose if it differs, or a comment. Shown are actives, neighbours in structure and some others; about 15% of the full set was active somewhere. Unless noted, calls follow the shape of the dose curve; as a rule, active = well fitted curve in the direction sought with a large enough effect; inconclusive = small, poorly fitted or top-dose-only effect, or another doubt; inactive = no such curve, though single readings can be large; an effect the other way counts as inactive or inconclusive.
SMILES,Sm TGR block,SARS PLP yeast,Pf growth 48h,HCV inh,HCMV antiviral,Pf growth 96h
Cn1ncc([N+](=O)[O-])c1C(=O)Nc1nc2ccccc2n1CCN1CCCCC1,0%,10%,?,-18%,-15,-17%
CCN(Cc1ccc2c(c1)OCCO2)C(=O)CSc1nc(C)nc2sc(C)c(C)c12,0%,-6%,?,?,-38,-24%
CCOC(=O)c1c(C)n(-c2ccccc2)c2ccc(OC(=O)c3ccccc3Cl)cc12,6%,/,/,/,0,/
Cc1cccc(C)c1-n1nnnc1C(c1ccnc2ccccc12)N(C)Cc1ccc(Cl)c(Cl)c1 (stereo unspecified),/,/,/,/,-24,/
O=C(Nc1ccccc1)Nc1cc(OCC(F)(F)F)cc(OCC(F)(F)F)c1,3%,?,2.6µM*,6.3µM*,-100*,3.3µM*
CN(Cc1cn(-c2ccccc2)nc1-c1cc2ccccc2o1)C(=O)CCC(=O)O,-11%,-2%,8%,?,3,-11%
Cc1cc(N2CCCC(C(=O)Nc3cccc4ccccc34)C2)n2ncnc2n1 (stereo unspecified),8%,-1%,?,?,-69*,2%
Cn1c(SC(C(=O)Nc2ccc(F)cc2)c2ccccc2)nc2ccccc21 (stereo unspecified),-10%,0%,?,-4%,?,?
CC(C)(C)OC(=O)N1CCC[C@H]1c1nnc(SCc2ccccc2)o1,9%,1%,?,26%,-38,12µM*
Cc1cc(C)c(S(=O)(=O)Nc2cc(-c3cn4ccccc4n3)ccc2C)cc1C,?,/,/,/,-16,/
Oc1ccc(Br)cc1CNc1ccccn1,6%,-2%,?,-13%,0,6.6µM*
Cc1ccc(CNC(=O)C2CC3Cn4c(nc5cc6ccccc6cc54)C3N2C)o1 (stereo unspecified),45µM*,3%,?,-17%[8.37 µM],-101*,35%
C=CCc1cccc(/C=N/n2cnnc2)c1O,-24%,-7%,44%,7%,11,?
N#CC(C(=O)Nc1cccc(Cl)c1)=C1Nc2ccccc2N1,-1%,0%,15%,?,?,-12%
CC(C)Nc1cc(C(C)(C)C)nc2c(-c3ccccc3)cnn12,23%,0%,?,?,96,13µM*
CCCCCCCNC(=O)C1(CC2CC(c3ccc(Cl)cc3)=NO2)CCN(C(=O)C2CCCC2)CC1 (stereo unspecified),9%,-9%,-29%,30%,27,9.3µM*
CCOc1ccc2[nH]c(=O)c(CN(Cc3ccc(F)cc3)C(=O)N3CCCC3)cc2c1,-2%,6%,-13%,-8%,-8,395%
O=C(NC(=S)NNS(=O)(=O)c1ccccc1)c1cccnc1,8.9µM*,4%,26%,4%,-5,-4%
CCC1CN(C(=O)NCc2cccc(OC)c2)c2cc(Cl)ccc2O1 (stereo unspecified),-8%,-6%,?,5.6µM*,-18,25%
Cc1ccc(C(c2cccc(Br)c2)c2c(C)[nH]c3ccccc23)s1 (stereo unspecified),25µM*,/,/,/,-26,/
O=C(Nc1ccc2c(c1)OCO2)c1ccccc1,2%,-6%,95%,9%,7,3%
O=C(CN(Cc1ccc2c(c1)OCO2)C(=O)CNC(=O)c1ccco1)NC1CCCCC1,9%,17%,8%,0%,7,7.4µM*
Cc1ccc(C(C)NC(=S)NCc2ccc(F)cc2)cc1C (stereo unspecified),2%,-10%,-18%,?,-82*,-2%
Cc1sc(NC(=O)c2ccccc2)c(C(=O)c2ccccc2)c1C,3%,-25%,0%,-13%,-28,12µM*
Cc1ccc(NC(=O)c2ccc(-n3cccn3)c([N+](=O)[O-])c2)cc1C,11µM*,5%,-11%,?,121,?
SMILES,Sm TGR block,SARS PLP yeast,Pf growth 48h,HCV inh,HCMV antiviral,Pf growth 96h
O=[N+]([O-])c1ccc(N2CCCCC2)cc1N1CCOCC1,-1%,-6%,-1%,7%,1,?
CCC1=C(OC(=O)N(CC)CC)N2C(=O)OC(=NCC3CC3)[C@]2(Cc2ccccc2)[C@H]2C1=CC[C@H]1C(=O)N(C)C(=O)[C@H]12,1%,1%,10µM*,-20%,5,9.3µM*
COc1ccc(NC2CCCN(C(=O)C3=NN(C)C(=O)CC3)C2)cc1OC (stereo unspecified),-21%,-1%,17%,19%,22,-25%
CCOc1ccccc1N1CCN(C(=O)c2ccncc2)CC1,0%,1%,5%,21%,5,/
CCCCn1c(N)c(N(CCOC)C(=O)CSc2n[nH]c(-c3ccc(OC)cc3)n2)c(=O)[nH]c1=O,-11%,-8%,2%,15%,-76*,3%
O=C(NCCCN1CCOCC1)c1cc2c(=O)[nH]c3ccccc3c2s1,-20%,5%,17%,15%,78,?
CC(C)n1cc(-c2nc(C(=O)NN)cs2)c(=O)n(Cc2ccccc2)c1=O,-1%,0%,?,?,-68*,?
CC(=O)Nc1cnc(/C=C\CCCO)cn1,/,/,/,/,16,/
O=C(NC1C=CS(=O)(=O)C1)c1sc2ccccc2c1Cl (stereo unspecified),-1%,4%,8.3µM*,?,-84*,/
COCCNC(=O)C1(C)CCN(C(=O)c2ccc(C(F)(F)F)nc2C)C1 (stereo unspecified),/,/,/,/,13,/
Cc1c(C(=O)N(C)Cc2nc3ccccc3c(=O)[nH]2)oc2ccccc12,/,0%,/,?,3,/
COc1ccc(Cn2cc(C(=O)c3ccc(C)c(C)c3)c(=O)c3ccccc32)cc1,10%,/,/,/,?,/
COc1ccc(NS(=O)(=O)c2ccc(C(=O)N3CCCCCC3)cc2)cc1,/,2%,/,14µM*,-74*,/
N#C/C=C/C(=C\Nc1ccc(Cl)cc1)S(=O)(=O)c1ccccc1,?,-1%,-21%[0.00184 µM],18%,?,-20%
Cc1ccc(S(=O)(=O)NC(=O)c2cc(C)n(-c3cc(S(=O)(=O)N4CCOCC4)ccc3N3CCCC3)c2C)cc1,-14%,-5%,/,-9%,8,4.7µM*
NC(=O)c1nsc(C(=O)N(c2ccccc2F)C(C(=O)NCc2ccc(F)cc2)c2ccc(O)cc2)c1N (stereo unspecified),0%,1%,?,3.5µM*,-102*,-20%
CCOc1ccc(/C=C/C(=O)c2cc(Br)ccc(=O)c2O)cc1,28µM*,-82%,10µM*,?,2,9.3µM*
CN1C(=O)/C(=C/c2cccc(Cl)c2)Sc2ccc(C(=O)N3CCOCC3)cc21,6%,-3%,?,11µM*,?,?
CCn1c(=O)[nH]c2cc(C(=O)Nc3cc(C)cc(C)c3)ccc2c1=O,/,-2%,4.7µM*,?,-4,30%
CCN(CC)S(=O)(=O)c1cccc(NC(=O)CNc2cccc(S(=O)(=O)N3CCOCC3)c2)c1,4%,2%,?,0.56µM*,/,?
N#CCCN1CCN(S(=O)(=O)c2ccc(S(=O)(=O)NC3CCCC3)cc2)CC1,-4%,10%,8%,14%,-11,?
COC(=O)C1(Cc2cc(-c3ccc([N+](=O)[O-])cc3)no2)CCN(C(=O)OC(C)(C)C)CC1,20µM*,0%,?,?,-20,?
